From PubChem
Rows were chosen to be rich in hits. Some 4.7% of all compounds tested hit in one or more screens of this group.
TRHR ag – activates the human TRH receptor; P34981; TRHR cells, calcium flux fluo-8, FDSS agonist mode; activation, % at 2 µM; hit rate 0.18% among 360,000; AID 493084; also: 0% is about no effect
Target sequence (P34981 whole entry, looked up): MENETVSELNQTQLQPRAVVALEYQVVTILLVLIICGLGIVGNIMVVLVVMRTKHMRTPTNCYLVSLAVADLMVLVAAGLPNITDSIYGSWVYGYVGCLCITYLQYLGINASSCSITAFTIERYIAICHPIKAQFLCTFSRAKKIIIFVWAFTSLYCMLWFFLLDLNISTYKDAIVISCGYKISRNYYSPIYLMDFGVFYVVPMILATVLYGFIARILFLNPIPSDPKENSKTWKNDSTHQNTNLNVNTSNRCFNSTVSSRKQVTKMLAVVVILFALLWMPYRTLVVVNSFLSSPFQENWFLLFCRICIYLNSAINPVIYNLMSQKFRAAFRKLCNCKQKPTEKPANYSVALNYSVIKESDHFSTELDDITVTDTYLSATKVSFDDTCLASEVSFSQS
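TRHR-expressing cells, plated overnight in medium with 10% serum, were loaded with fluo-8 calcium dye at room temperature. After a 10 s baseline, library compound was pin-added and calcium release was recorded kinetically (ex 480/em 530) as agonist response.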
D1 ag – human D1 receptor agonism | P21728 | HEK293 T-REx D1 cells, calcium flux, agonist mode | activation, % at 2 µM | hit rate 1% among 360,000; also: 0% is about no effect
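Inducible HEK293 T-REx D1 cells, force-coupled to calcium signalling, were plated at 4000 cells/well with tetracycline and held overnight at 30 C. After no-wash calcium dye loading, compound-evoked calcium rise over 180 s flagged agonists.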
D1 antag – antagonists of human D1 dopamine receptor; activity change, negative = inhibition, % at 10 µM; hit rate 3.2% among 360,000; HEK293 TREx D1 cells, calcium flux, dopamine EC80; stronger effect = lower value; AID 504652; P21728; in the data active = activity change below about -30%; also: % is scaled to controls: 0 for no effect and ±100 for the full control effect
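Calcium flux readout: force-coupled, inducible Hek293 Trex D1 line, cells induced overnight at 30 C with tetracycline, dye-loaded 30–90 min at RT. Antagonism scored against EC80 dopamine challenge given 180 s after compound.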
TRHR PAM – allosteric enhancers of human TRH receptor; TRHR cells, fluo-8 calcium fluorescence, EC20 TRH enhancement; enhancement, % at 2 µM; hit rate 0.66% among 360,000; in the data active = enhancement above about 30%; also: 0% is about no effect
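Enhancer read-out: after compound pinning and an initial kinetic agonist-mode read, an EC20 of TRH (10 nM final) was injected and fluo-8 calcium signal (Ex 480/Em 530) followed at 1 s/cycle for 100 cycles in TRHR-expressing cells.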
D1 potentiator – human D1 dopamine receptor positive modulation. P21728. HEK293 TREx D1 cells, calcium flux, dopamine EC20 potentiation. potentiation, % at 10 µM. hit rate 0.036% among 360,000. AID 504651; in the data active = potentiation above about 30%; also: 0% is about no effect
Starred values were filed as active, the others as inactive; ! = not active in a repeat. Rule as the data show it, unless noted: active = activation above about 30%; inactive = the rest.

How did Cc1ccc(-c2[nH]ncc2CN2CCN(C(=O)c3cccs3)CC2)cc1C do in these assays?
TRHR ag: 0; D1 ag: -1; D1 antag: 4; TRHR PAM: -8; D1 potentiator: -3

Results for CCCS(=O)(=O)c1nc(S(=O)(=O)c2ccc(C)cc2)c(NCc2ccccc2)s1 ?
TRHR ag: 1; D1 ag: 4; D1 antag: -6; TRHR PAM: 7; D1 potentiator: -2

Results for Fc1cccc(CSc2ncnc3c2oc2ccccc23)c1 ?
TRHR ag: 0; D1 ag: 2; D1 antag: -93*; TRHR PAM: -5; D1 potentiator: -5

How did O=C(NC(=O)c1ccccc1O)c1ccc(C(F)(F)F)cc1 do in these assays?
TRHR ag: 1; D1 ag: 37*; D1 antag: -27; TRHR PAM: 1; D1 potentiator: -5

How did Cc1ccccc1N(C(=O)c1snc(C(N)=O)c1N)C(C(=O)NCC1CCCO1)c1ccc(F)cc1 (stereo not given) do in these assays?
TRHR ag: -1; D1 ag: 7; D1 antag: 1; TRHR PAM: 40*; D1 potentiator: -8

How did CCCCN(CC)C(=O)Cn1cc2c(n1)-c1c(oc(C(=O)N3CCCC3)c1C)CC2 do in these assays?
TRHR ag: 0; D1 ag: -1; D1 antag: 1; TRHR PAM: -5; D1 potentiator: -4

Results for CC(Oc1ccccc1)C(=O)Nc1ccccc1C(=O)OCc1cc(=O)n2nc(C3CC3)sc2n1 (stereo not given) ?
TRHR ag: -2; D1 ag: 4; D1 antag: 5; TRHR PAM: 2; D1 potentiator: 0

Results for COc1ccc2c(c1)CCc1c(C(=O)Nc3c(C)nn(Cc4ccc(Cl)c(Cl)c4)c3C)noc1-2 ?
TRHR ag: -2; D1 ag: 19; D1 antag: -4; TRHR PAM: 12; D1 potentiator: 1

What do the screens show for `O=C(Nc1ccc([N+](=O)[O-])cc1)Nc1ccc(OC(F)F)c(Cl)c1`?
TRHR ag: 2; D1 ag: 25; D1 antag: -49*; TRHR PAM: -8; D1 potentiator: -17

How did COc1ccc(NC(=O)c2cc([N+](=O)[O-])ccc2O)cc1 do in these assays?
TRHR ag: 1; D1 ag: 26; D1 antag: -31*; TRHR PAM: 0; D1 potentiator: -2

What do the screens show for `CC(C)CN1C(=O)c2ccc(C(=O)Nc3ccc(O)cc3C(=O)O)cc2C1=O`?
TRHR ag: 0; D1 ag: 3; D1 antag: -76*; TRHR PAM: -3; D1 potentiator: -9

What do the screens show for `CCOCCCNC(=O)Cn1cc2c(n1)-c1c(oc(C(=O)N3CCCC3)c1C)CC2`?
TRHR ag: 0; D1 ag: 4; D1 antag: -32*; TRHR PAM: 27; D1 potentiator: -4

How did CC(C)(C)c1ccc(C(=O)N2CCN(Cc3cc(=O)n4nc(-c5ccccc5F)sc4n3)CC2)cc1 do in these assays?
TRHR ag: 0; D1 ag: 1; D1 antag: 0; TRHR PAM: 5; D1 potentiator: 4

Results for CCN(CC(=O)Nc1c(F)cccc1F)C(=O)c1ccc(NC(=O)CC2SC(N3CCCC3)=NC2=O)cc1 (stereo not given) ?
TRHR ag: 0; D1 ag: 4; D1 antag: 12; TRHR PAM: 3; D1 potentiator: -7

How did Cc1ccc(N2C(=O)CC(c3ccccc3F)C3=C2COC3=O)cc1Cl (stereo not given) do in these assays?
TRHR ag: 2; D1 ag: 0; D1 antag: -2; TRHR PAM: 5; D1 potentiator: -3

Results for Cc1ccc(C)c(OCCn2c(-c3ccc(Cl)cc3)nc3ccccc3c2=O)c1C ?
TRHR ag: 1; D1 ag: 3; D1 antag: 4; TRHR PAM: 3; D1 potentiator: 0

How did COc1cccc(C2c3[nH]c4ccccc4c3CCN2Cc2cnc(C)s2)c1OC (stereo not given) do in these assays?
TRHR ag: 0; D1 ag: 1; D1 antag: -43*; TRHR PAM: 28; D1 potentiator: 6

Results for NC(=O)c1cc(S(=O)(=O)NCCc2ccc(S(N)(=O)=O)cc2)cs1 ?
TRHR ag: 1; D1 ag: 2; D1 antag: -6; TRHR PAM: -2; D1 potentiator: 0

Results for Cc1cc(C)cc(-n2c(SCC(N)=O)nc3c([nH]c4ccccc43)c2=O)c1 ?
TRHR ag: 0; D1 ag: 0; D1 antag: -1; TRHR PAM: -1; D1 potentiator: -4

What do the screens show for `CCCCn1cc(C(=O)c2cc(Br)ccc2O)cc(C#N)c1=O`?
TRHR ag: -1; D1 ag: 31*; D1 antag: -21; TRHR PAM: 0; D1 potentiator: -9

What do the screens show for `NCCOc1ccc(C2CCCCC2)cc1`?
TRHR ag: 3; D1 ag: 32*; D1 antag: 32; TRHR PAM: 13; D1 potentiator: 6

What do the screens show for `CC(=O)Nc1cccc(C(=O)OCC(=O)NC2CCCCCCC2)c1`?
TRHR ag: 2; D1 ag: 6; D1 antag: -39*; TRHR PAM: 24; D1 potentiator: -5

How did C/C=C/c1ccc(OCCn2nnc3ccccc32)c(OC)c1 do in these assays?
TRHR ag: -1; D1 ag: 11; D1 antag: -9; TRHR PAM: 0; D1 potentiator: -2

What do the screens show for `O=C(CCS(=O)(=O)Cc1ccc(Cl)cc1)NCCCN1CCN(c2ccccc2F)CC1`?
TRHR ag: -1; D1 ag: 51*; D1 antag: -59*; TRHR PAM: 33*; D1 potentiator: -22

What do the screens show for `Fc1cc(F)c(C2SCCN2C(=S)Nc2cccc(C(F)(F)F)c2)c(F)c1` (stereo not given)?
TRHR ag: 16; D1 ag: 77*; D1 antag: 0; TRHR PAM: -20; D1 potentiator: -4

How did COc1ccc(OC)c(NC(=O)COCc2cc(-c3ccc(F)cc3)on2)c1 do in these assays?
TRHR ag: 0; D1 ag: -1; D1 antag: 2; TRHR PAM: 9; D1 potentiator: 6

How did COc1ccc(N=Cc2c(O)c3ccccc3n2C(C)=O)cc1 do in these assays?
TRHR ag: 34*; D1 ag: 119*; D1 antag: -22; TRHR PAM: -2; D1 potentiator: -10

Results for Cn1c(C(=O)NCc2ccccc2F)cc2oc3ccccc3c21 ?
TRHR ag: 0; D1 ag: 3; D1 antag: -57*; TRHR PAM: 3; D1 potentiator: -8

What do the screens show for `Cc1cc(C)c(N)c(C(=O)O)c1`?
TRHR ag: 1; D1 ag: 1; D1 antag: 25; TRHR PAM: 38*; D1 potentiator: -4
